We go through three compounds from the supplement of paper PMC12282887.

This assay deals with E. coli BW25113 marRABp lux reporter. In words: promoter activity interaction Z-score (Lux/OD deviation from empty-vector control); higher = stronger promoter induction by the compound. The procedure:
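E. coli BW25113 (wild type or ΔmarA/ΔsoxS/Δrob) carrying pTU175 luxCDABE promoter reporters was grown in LB in 384-well plates at 37°C with each of 94 compounds at 4 two-fold concentrations, in biological duplicates. Luminescence and OD600 were read every 30 min for 12 h and integrated as AUC over 8 h (0-8 h WT, 1-9 h mutants). Lux AUC was divided by OD AUC; the interaction score is the residual of a Huber robust fit of each promoter against the empty-vector control, then Z-transformed per promoter.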

± gives the standard deviation of the averaged measurements.

Regarding `C[C@@H](O)[C@H]1C(=O)N2C(C(=O)O)=C(SCCNC=N)C[C@H]12` [Imipenem], the “promoter activity interaction Z-score” value runs as follows: (0.02 µg/ml, genetic background: wild type) 0.316 ± 0.21; (0.02 µg/ml, genetic background: ΔmarA) 0.592 ± 0.32; (0.02 µg/ml, genetic background: Δrob) 0.0424 ± 0.11; (0.02 µg/ml, genetic background: ΔsoxS) 0.106 ± 0.074; (0.04 µg/ml, genetic background: wild type) 0.381 ± 0.44; (0.04 µg/ml, genetic background: ΔmarA) 0.269 ± 0.79. In addition, the “promoter activity interaction Z-score” value was -0.0178 ± 0.16 (0.04 µg/ml, genetic background: Δrob); 0.0651 ± 0.041 (0.04 µg/ml, genetic background: ΔsoxS); 0.087 ± 0.15 (0.079 µg/ml, genetic background: wild type); -0.0931 ± 0.047 (0.079 µg/ml, genetic background: ΔmarA); 0.0397 ± 0.03 (0.079 µg/ml, genetic background: Δrob); 0.0374 ± 0.049 (0.079 µg/ml, genetic background: ΔsoxS). For the same compound, the “promoter activity interaction Z-score” value is, setting by setting: (0.16 µg/ml, genetic background: wild type) 0.129 ± 0.28; (0.16 µg/ml, genetic background: ΔmarA) -0.0426 ± 0.31; (0.16 µg/ml, genetic background: Δrob) -0.0898 ± 0.17; (0.16 µg/ml, genetic background: ΔsoxS) 0.217 ± 0.23.

Take `CCCC(=O)O` [Butyrate]: the “promoter activity interaction Z-score” value runs as follows: (6.9 µg/ml, genetic background: wild type) -0.205 ± 0.013; (6.9 µg/ml, genetic background: ΔmarA) -0.16 ± 0.12; (6.9 µg/ml, genetic background: Δrob) 0.206 ± 0.17; (6.9 µg/ml, genetic background: ΔsoxS) 0.201 ± 0.094; (13.8 µg/ml, genetic background: wild type) -0.136 ± 0.0092; (13.8 µg/ml, genetic background: ΔmarA) 0.187 ± 0.35. The “promoter activity interaction Z-score” value reads like this: (13.8 µg/ml, genetic background: Δrob) 0.0966 ± 0.16; (13.8 µg/ml, genetic background: ΔsoxS) 0.00738 ± 0.051; (27.5 µg/ml, genetic background: wild type) -0.429 ± 0.012; (27.5 µg/ml, genetic background: ΔmarA) -0.0336 ± 0.044; (27.5 µg/ml, genetic background: Δrob) 0.0375 ± 0.0006; (27.5 µg/ml, genetic background: ΔsoxS) 0.0783 ± 0.13. Moreover, the “promoter activity interaction Z-score” value reads like this: (55 µg/ml, genetic background: wild type) -0.383 ± 0.07; (55 µg/ml, genetic background: ΔmarA) -0.0286 ± 0.24; (55 µg/ml, genetic background: Δrob) 0.0661 ± 0.17; (55 µg/ml, genetic background: ΔsoxS) 0.114 ± 0.15.

`C[C@]12CC[C@@H]3c4ccc(O)cc4CC[C@H]3[C@@H]1CC[C@@H]2O` [Estradiol]: the “promoter activity interaction Z-score” value by setting is: (17 µg/ml, genetic background: wild type) 0.0618 ± 0.2; (17 µg/ml, genetic background: ΔmarA) -0.313 ± 0.021; (17 µg/ml, genetic background: Δrob) -0.258 ± 0.042; (17 µg/ml, genetic background: ΔsoxS) -0.0159 ± 0.095; (34 µg/ml, genetic background: wild type) -0.352 ± 0.0081; (34 µg/ml, genetic background: ΔmarA) -0.312 ± 0.088. In addition, the “promoter activity interaction Z-score” value by setting is: (34 µg/ml, genetic background: Δrob) -0.348 ± 0.044; (34 µg/ml, genetic background: ΔsoxS) 0.0387 ± 0.037; (68.1 µg/ml, genetic background: wild type) -0.254 ± 0.14; (68.1 µg/ml, genetic background: ΔmarA) -0.263 ± 0.18; (68.1 µg/ml, genetic background: Δrob) -0.158 ± 0.23; (68.1 µg/ml, genetic background: ΔsoxS) -0.162 ± 0.022. Besides, the “promoter activity interaction Z-score” value is -0.478 ± 0.16 (136.2 µg/ml, genetic background: wild type); -0.488 ± 0.082 (136.2 µg/ml, genetic background: ΔmarA); -0.392 ± 0.36 (136.2 µg/ml, genetic background: Δrob); 0.155 ± 0.22 (136.2 µg/ml, genetic background: ΔsoxS).
